CYP2C9 inhib: blocks human cytochrome P450 2C9 | P11712 | CYP2C9 Supersomes, luciferin-H conversion, luminescence | inhibition, % at 5 µM | 96,000 compounds, 20% hits | AID 777;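 active = blocking of liver enzyme CYP2C9 beyond about 50% at 5 µM, limit read from the data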
PostGolgi yeast: growth inhibition of a yeast mutant, post-Golgi transport screen | 98,000 compounds, 0.9% hits | post-Golgi transport phenotypic cell assay | inhibition, % at 10 µM;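 note: yeast cells grown in 1536-well plates; yeast grown about 18 h at 30C before absorbance read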
PostGolgi ctrl: inhibits growth of the yeast control strain | inhibition, % at 10 µM | efflux-deficient yeast background strain, growth absorbance A615, 16 h | 98,000 compounds, 5% hits
CYP2C19 act: cytochrome P450 2C19 (human) activation. 96,000 tested, under 10 active. P33261. recombinant CYP2C19, luciferin-H EGE luminescence; active compounds read high; 0 = fully inhibited enzyme, 1 = untreated enzyme. activation factor at 5 µM. AID 1025;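 active = activation factor of at least 2 at 5 µM in the primary screen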
Target sequence (P33261 whole entry, looked up): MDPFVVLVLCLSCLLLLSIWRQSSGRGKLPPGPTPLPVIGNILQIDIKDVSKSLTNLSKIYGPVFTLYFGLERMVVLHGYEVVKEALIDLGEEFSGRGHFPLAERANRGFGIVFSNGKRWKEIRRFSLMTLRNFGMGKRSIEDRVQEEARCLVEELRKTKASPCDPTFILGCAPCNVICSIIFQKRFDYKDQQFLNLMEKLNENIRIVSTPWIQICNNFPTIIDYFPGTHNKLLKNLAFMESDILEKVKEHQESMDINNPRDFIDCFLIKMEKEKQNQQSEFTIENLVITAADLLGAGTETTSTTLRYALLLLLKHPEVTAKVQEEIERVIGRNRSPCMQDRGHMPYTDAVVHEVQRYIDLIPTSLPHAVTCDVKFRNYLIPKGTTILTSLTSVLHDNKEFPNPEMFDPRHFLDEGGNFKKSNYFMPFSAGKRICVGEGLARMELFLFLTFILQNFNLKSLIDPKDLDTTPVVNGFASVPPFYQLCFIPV
CYP2C19 inhib: inhibitors of human CYP2C19; AID 778; 96,000 compounds, 21% hits; inhibition, % at 5 µM; CYP2C19 Supersomes, luciferin-H EGE luminescence, 30 min;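 active = CYP2C19 inhibition above a set limit at 5 µM in the primary screen, cut at about 50% in these data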
CYP2C9 act: CYP2C9 (human) activation | AID 1024 | activation factor at 5 µM | 96,000 compounds, 1.4% hits | recombinant CYP2C9, luciferin-H conversion, luminescence; active compounds read high; factor 1 = untreated enzyme, 0 = blocked | P11712;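 active = activation factor of 2 or more for CYP2C9 at a 5 µM dose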
A number is an active result; 0 = inactive; - = not tested or not shown. Most compounds without a hit are left out; they make up all but 32% or so of the library. Cut-off read from the data, not from the text of the source, unless noted: active = inhibition above about 30%; inactive = the rest.

SMILES	CYP2C9 inhib	PostGolgi yeast	PostGolgi ctrl	CYP2C19 act	CYP2C19 inhib	CYP2C9 act
COc1ccccc1-c1nc(C#N)c(N2CCc3ccccc3C2)o1	75	0	0	0	84	0
CCc1ccccc1NC(=O)c1cc(-c2cccc(O)c2)on1	0	0	0	0	0	4.8
Cc1ccc(S(=O)(=O)NNC(=O)C2CCN(Cc3ccccc3)CC2)cc1	-	0	0	-	-	-
COc1ccc(C)cc1NC(=O)c1ccc(N(C)S(C)(=O)=O)cc1	0	0	0	0	0	2.5
CCCn1c(N)c(C(=O)CSc2nc3ccccc3n2CCC#N)c(=O)n(C)c1=O	0	0	0	0	0	0
CCCCCN=Cc1c(C)[nH]n(-c2nc3ccccc3s2)c1=O	73	0	0	0	53	0
Cc1ccc(S(=O)(=O)N2CCCC2C(=O)Nc2nc3c(s2)CCCC3)cc1 (stereo unspecified)	90	0	0	0	0	0
O=C(NCCN1CCOCC1)N1c2ccccc2Sc2ccccc21	0	0	0	0	0	0
Cc1ccccc1C(=O)NC(NCc1ccco1)C(Cl)(Cl)Cl (stereo unspecified)	0	0	0	0	0	0
CC1(C)Cc2c(C#N)c(OCC(=O)c3ccc(Cl)cc3)nc(-c3ccco3)c2CO1	0	0	0	0	59	0
CC(C)CCNc1nnnc2c1sc1nc(N3CCOCC3)c3c(c12)CC(C)(C)SC3	85	0	0	0	0	0
CCOC(=O)c1cccnc1SCC(=O)NCc1ccccc1	92	0	0	0	98	0
COc1ccc(CCC(=O)Nc2ccc3c(c2)OCCO3)cc1	0	0	0	0	0	0
CC(=O)Nc1ccc(SCC(=O)OCC(=O)NC(=O)NCc2ccco2)cc1	66	0	0	0	0	0
CCOc1ccc(Nc2c3c(nc4ncnn24)CC(C)CC3)cc1 (stereo unspecified)	0	0	0	0	52	0
Cc1ccc(-c2nnc(SCC(=O)Nc3nc4c(s3)CCCC4)n2C)cc1	0	0	0	0	0	0
CCOC(=O)c1oc2cccc(OCC(O)CNC(C)C)c2c1C (stereo unspecified)	0	0	0	0	69.9	0
N#Cc1c(C(F)(F)F)cc(-c2ccco2)nc1SCc1ccncc1	92	0	49	0	87	0
CCN(CC)S(=O)(=O)c1ccc(-c2nnc(SC)o2)cc1	0	0	0	0	0	0
CCN(CCCNC(=O)C1CCN(S(=O)(=O)c2cccc3nonc23)CC1)Cc1ccccc1	0	0	0	0	0	0
Cc1cc(=O)oc2ccc(OCC(=O)N3CCC(C)CC3)cc12	0	0	0	0	55	0
CCOc1cccc(-c2nn3c(-c4cc(C)[nH]n4)nnc3s2)c1	0	0	0	0	0	0
C=C(C)CSc1nc(N)c2c(C)c(C)sc2n1	0	0	0	0	56	0
COc1cccc(N2CCCn3c2nc2c3c(=O)n(CCN3CCOCC3)c(=O)n2C)c1	0	0	0	0	0	0
C=CCSc1nnc(-c2cc(Br)ccc2N)c(=O)[nH]1	72.1	0	0	0	0	0
SMILES	CYP2C9 inhib	PostGolgi yeast	PostGolgi ctrl	CYP2C19 act	CYP2C19 inhib	CYP2C9 act
CCCn1c(SCC(=O)NC2CCCCC2C)n[nH]c1=O (stereo unspecified)	0	0	0	0	0	0
COc1ccc(-c2nnc(SC(C)C(=O)NCc3ccc4c(c3)OCO4)n2Cc2ccco2)cc1 (stereo unspecified)	0	0	0	0	0	0
O=C(CSc1nc2c(c(=O)n1-c1ccc(F)cc1)SCC2)NCc1ccco1	0	0	0	0	0	0
Cc1nc2cc(N3CCCCC3)c(NC(=O)c3ccncc3)cc2c(=O)n1Cc1ccccc1	81	0	0	0	0	0
Cc1nc(SCC(=O)N2CCN(C(=O)c3ccco3)CC2)c2c(C)c(C)sc2n1	73	-	-	0	51	0
c1ccc(-n2cnc3cc(NCc4ccncc4)ccc32)cc1	94	0	0	0	99	0
O=c1[nH]c2cccc(Cl)c2n(CCNc2ncc(C(F)(F)F)cc2Cl)c1=O	0	0	0	0	60.8	0
O=C(CSc1nc2ccccc2s1)N1CCN(C(=O)c2ccco2)CC1	0	0	0	0	0	0
CC1=NNC(=O)/C1=C\c1cn(-c2ccccc2)nc1-c1ccc(Cl)cc1	0	109	98	0	0	0
Cc1n[nH]c(C)c1CCc1nc2c3ccccc3nc(SCC(N)=O)n2n1	0	0	0	0	0	0
CCOc1ccc2nc(NC(=O)CN3CCC(n4nnc5cc(F)ccc54)CC3)sc2c1	86	0	34	0	80	0
Clc1ccc2nc(SCc3nnc(-c4ccccc4)o3)[nH]c2c1	76	0	0	0	86	0
COc1ccc(-c2noc(COc3ccc4c(c3)OCO4)n2)cc1OC	0	0	0	0	0	0
CCCCOC(=O)Nc1cc(OC)c(Cl)cc1OC	61.3	0	0	0	98.4	0
COc1cc(OC)cc(C(=O)N2CCN(Cc3cccc(F)c3)CC2)c1	0	0	0	0	98	0
CC1(C(=O)Nc2nnc(C(C)(C)C)s2)Cc2ccccc2C(=O)O1 (stereo unspecified)	0	0	0	0	0	0
COc1cccc(Nc2ncnc3c2cnn3C)c1	0	0	0	0	0	0
COc1ccc(NC(=O)C2CCCCN2N)cc1OCC(C)C (stereo unspecified)	0	0	0	0	93.7	0
CC(C)NC(=O)c1ccc(-c2ccc(Cl)c(C(F)(F)F)c2)o1	0	0	0	0	0	0
Cn1c(OCc2cccnc2)nc2c1c(=O)n(Cc1ccc(Br)cc1)c(=O)n2C	68	-	-	0	68	0
CC(=O)c1ccc(NC2c3ncccc3C(=O)N2Cc2ccc(F)cc2)cc1 (stereo unspecified)	0	0	0	0	76	0
O=C(CN1C(=O)CC(c2ccco2)Sc2ccccc21)Nc1ccc2c(c1)OCCO2 (stereo unspecified)	0	0	0	0	88	0
CS(=O)(=O)c1sc2nc(-c3cccs3)cc(-c3ccccc3)c2c1N	0	0	0	0	0	0
CCOc1ccccc1N1CCN(Cc2ccc(OC)c(OC)c2)CC1	0	0	0	0	0	0
CCCN1CCN(c2nc3c([nH]2)c(=N)ncn3CC(O)CO)CC1 (stereo unspecified)	0	0	0	0	0	0
SMILES	CYP2C9 inhib	PostGolgi yeast	PostGolgi ctrl	CYP2C19 act	CYP2C19 inhib	CYP2C9 act
COc1ccc(C(=O)NCc2nnc(SCC(=O)Nc3cccc(C(F)(F)F)c3)o2)cc1OC	0	0	0	0	54	0
Cc1ccc(C(=O)COC(=O)c2cc(Cl)nc3ccccc23)cc1C	0	0	0	0	0	2
O=C(COC(=O)C1COc2ccccc2O1)Nc1ccc2c(c1)CCC2 (stereo unspecified)	0	0	0	0	0	0
C=CCc1cccc2cc(NC(C)=O)c(=O)oc12	0	0	0	0	0	2.8
CCCOc1ccc(CC(=O)NCc2ccco2)cc1OC	0	0	0	0	63	0
COc1ccc(-n2nc(C(=O)NCC(=O)Nc3ccccn3)c3ccccc3c2=O)cc1	0	0	0	0	0	0
c1ccc2c(c1)[nH]c1c(N3CCOCC3)ncnc12	52.0	0	0	0	0	0

Bioassay records: PubChem, several laboratories
